Assay outcomes from PubChem.
Rows were chosen to be rich in hits. Some 4.8% of all compounds tested hit in one or more screens of this group.
hcDAF-12 act – H. contortus DAF-12 activation, primary screen; HEK293 hcDAF-12 lit1-tk-luc reporter, luminescence; 0% DMSO, 100% Δ7-dafachronic acid; AID 652067; 370,000 compounds, 1.4% hits; activation, % at 6.8 µM;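 active = activation above the mean of all tested compounds plus 3 SD, cut at about 5.5% in these data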
Rev-erbA mod – Rev-erb alpha (human) modulation; P20393; activity, % at 10 µM; Rev-erbα–FITC-DNA binding, fluorescence polarization, 90 min; 370,000 compounds, 0.79% hits;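 active = activity above about 14%, limit read from the data; passing the limit was not always enough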
ssDAF-12 act – activators of S. stercoralis DAF-12 nuclear receptor | HEK293 ssDAF-12/GRIP1 lit1-tk-luc reporter, luminescence; % of 3 µM dafachronic acid response | activation, % at 6.8 µM | 370,000 compounds, 1% hits;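 active = activation above the mean over all tested compounds plus 3 SD, cut at about 0.9% in these data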
DAX1 inh-1 – DAX1 (NR0B1) inhibition, primary screen; HEK293T StAR-luciferase reporter, SF-1/DAX-1 repression relief; inhibition, % at 6.8 µM; 370,000 compounds, 1.1% hits; AID 652010;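 active = inhibition above the mean over all tested compounds plus 3 SD, cut at about 3.6% in these data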;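 also: higher inhibition means more luminescence from relief of DAX-1 repression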
DAX1 inh-2 – inhibits human nuclear receptor DAX1. P51843. HEK293 Gal4-DAX1 luciferase reporter, luminescence. inhibition, % at 6.75 µM. 340,000 compounds, 0.99% hits. AID 504766;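 active = inhibition above the mean over all tested compounds plus 3 SD, cut at about 4.2% in these data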;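 also: inhibition shows as a rise in luminescence from relieved DAX1 repression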
Target sequence (P51843 207-470 limits assumed): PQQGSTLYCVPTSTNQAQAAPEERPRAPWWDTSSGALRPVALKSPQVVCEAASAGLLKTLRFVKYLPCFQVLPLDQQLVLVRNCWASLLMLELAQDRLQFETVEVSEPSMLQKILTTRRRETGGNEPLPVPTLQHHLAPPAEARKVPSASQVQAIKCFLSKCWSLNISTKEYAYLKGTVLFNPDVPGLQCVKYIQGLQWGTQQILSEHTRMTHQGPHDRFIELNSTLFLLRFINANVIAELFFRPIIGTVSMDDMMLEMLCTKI
hgDAF-12 ag – agonists of H. glycines DAF-12 nuclear receptor | HEK293 GAL4-hgDAF12 UAS-luciferase reporter, agonist luminescence; normalized to butyrate control | activation, % at 6.8 µM | 370,000 compounds, 1.8% hits | AID 687014;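 active = activation above a cutoff set at the mean of all screened compounds plus 3 SD, cut at about 10% in these data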
Each line names hits and unclear results; the compound was inactive in the other large screens.

CCc1ccc(-c2nn(Cc3ccccc3)cc2C=O)cc1	hgDAF-12 ag 13
Cc1ccsc1C(=O)C1CCCN(Cc2cnn(C)c2)C1 (configuration not stated)	none
CC1CCCCN1CC(O)c1c[nH]c2ccccc12 (configuration not stated)	hcDAF-12 act 6.4
COC(=O)CSC1=NN1c1cc(C)nc(N)n1	DAX1 inh-2 4.7
COc1ccc(-n2c(=O)[nH]c3ccccc3c2=O)c(OC)c1	none
Cc1nc2ncnn2c(C)c1CCC(=O)N1CCC2(CC1)OCCO2	DAX1 inh-2 4.6
Cc1ccsc1C(=O)C1CCCN(CCO)C1 (configuration not stated)	DAX1 inh-2 4.8
CC1(C)NC(=S)C(C)(C)N1N=O	ssDAF-12 act 6.5
CC1CCCCN1Cc1c[nH]c2ccccc12 (configuration not stated)	none
Cc1cc(=O)oc2c(C)c(OCC(=O)N3CCC(C(=O)O)(c4ccccc4)CC3)ccc12	DAX1 inh-2 4.6
S=C(SSC(=S)N1CCCCC1)N1CCCCC1	none (no result: hcDAF-12 act, ssDAF-12 act, DAX1 inh-1, DAX1 inh-2, hgDAF-12 ag)
O=C(N/N=C/c1c(O)n(Cc2ccc(F)cc2)c(=O)[nH]c1=O)c1ccccc1	DAX1 inh-2 6.6, hgDAF-12 ag 11
Nc1c2c(nc3sc4c(c13)CCCC4)CCCC2	hgDAF-12 ag 11
CC1=C2CCC3C(CC[C@]4(C)C(=O)CCC34)[C@@]2(C)CCC1=O (some centres not stated)	none (no result: hcDAF-12 act, ssDAF-12 act, DAX1 inh-1, DAX1 inh-2, hgDAF-12 ag)
COc1ccc(CN2CCNCC2)c(OC)c1OC	none
C=C1C(C)C2C(Cc3ccccc3)NC(=O)C23C(OC(C)=O)C=CC(C)(O)CC(C)CC=CC3C1O (configuration not stated)	DAX1 inh-1 3.8, DAX1 inh-2 4.2
CCN1C(=O)/C(=C/c2ccc3c(c2)CCN3CCCCl)C(=O)NC1=S	ssDAF-12 act 1.7
CCN(CC)Cc1nccn1-c1ccc([N+](=O)[O-])cc1C(=O)c1ccccc1Cl	none (no result: hcDAF-12 act, ssDAF-12 act, DAX1 inh-1, DAX1 inh-2, hgDAF-12 ag)
Cc1ccc(-c2nc(N(C)C3CCN(C)CC3)c3ccccc3n2)cc1	hcDAF-12 act 6.0
CC(C)C[C@H]1N=C(c2ccccc2)c2ccccc2N(CC(=O)NC(C)(C)C)C1=O	none (no result: DAX1 inh-2)
COc1cc(C2c3cc4c(cc3CC3COC(=O)C32)OCO4)cc(OC)c1OC (configuration not stated)	DAX1 inh-1 4.4
O=c1c2ccccc2nc(/C=C/c2ccccn2)n1-c1ccccc1	hgDAF-12 ag 10
COCCO[C@H]1CC[C@@]2(C)C(=CCC3C2CC[C@@]2(C)C3CC[C@]2(C)O)C1 (some centres not stated)	hgDAF-12 ag 11
Cc1cccc(C(C)c2cnc[nH]2)c1C (configuration not stated)	none (no result: DAX1 inh-2)
CC[C@H]1C2CC3[C@@H]4N(C)c5ccccc5[C@]45C[C@@H](C2C5O)N3[C@@H]1O (some centres not stated)	none (no result: hcDAF-12 act, ssDAF-12 act, DAX1 inh-1, DAX1 inh-2, hgDAF-12 ag)
CCCC(=O)N1c2ccc(Cl)cc2C(c2ccccc2)=NCC1C(=O)NC(C)(C)C (configuration not stated)	none (no result: DAX1 inh-2)
CC(C)=CC1C(C(=O)OC(C#N)c2cccc(Oc3ccccc3)c2)C1(C)C (configuration not stated)	none (no result: hcDAF-12 act, ssDAF-12 act, DAX1 inh-1, DAX1 inh-2, hgDAF-12 ag)
C=C1C[C@]2(O)[C@@]3(C)CCC(=O)C(C)(C)C3=C(O)C(=O)[C@@]2(C)[C@@H]2C(=O)O[C@@](C)(C(=O)OC)C(=O)[C@@]12C	DAX1 inh-2 5.0
O=Cc1cn(Cc2c(F)cccc2Cl)nc1-c1ccccc1	none
Cc1nn(Cc2ccccc2)c(C)c1C=C1C(=O)NC(=S)NC1=O	hcDAF-12 act 6.1
COC(=O)c1c2[n+](cc3cc(OC)c(OC)cc13)CCc1cc(OC)c(OC)cc1-2	DAX1 inh-2 4.5
CCc1c(C)nc(N)nc1N1N=C1SCC(=O)OC	none
C=CCn1c(O)c(C(CC)=Nc2cccc(C(F)(F)F)c2)c(=O)[nH]c1=O	hcDAF-12 act 6.1
Cc1c(C(c2ccc(F)cc2)c2c(O)c3ccccc3oc2=O)c(=O)n(-c2ccccc2)n1C (configuration not stated)	none
O=C1NC(=S)N(C2CC2)C(=O)/C1=C/c1ccc2c(c1)CCN2CCCCl	none
CN(C)c1ccc(CCN2CCOCC2)cc1	ssDAF-12 act 1.2, hgDAF-12 ag 11
C=CCN(CC#CCO)Cc1ccc(OC)cc1OC	none (no result: DAX1 inh-2)
Cc1ccc(-n2c(/C=C/c3ccccn3)nc3ccccc3c2=O)cc1	none
Cc1c(C(c2ccccc2Cl)c2c(O)c3ccccc3oc2=O)c(=O)n(-c2ccccc2)n1C (configuration not stated)	DAX1 inh-2 4.3
CSc1ncc(/C=C2/C(=O)NC(=O)N(c3ccc(C(C)C)cc3)C2=O)cn1	hcDAF-12 act 6.4
COc1ccc2c(c1)NP(=S)(c1ccccc1)N2C (configuration not stated)	DAX1 inh-1 4.5, DAX1 inh-2 5.3
Cc1ccc(N2C(=O)NC(=O)/C(=C/c3ccc(OC(=O)c4cccs4)cc3)C2=O)cc1	none
FC(F)OC(F)(F)C(F)Cl (configuration not stated)	none (no result: hcDAF-12 act, ssDAF-12 act, DAX1 inh-1, DAX1 inh-2, hgDAF-12 ag)
Cc1ccc2cc(C=C(C#N)C#N)c(Cl)nc2c1	ssDAF-12 act 1.4
CC(=O)[C@H]1CCC2C3CC[C@H]4C[C@H](O)CC[C@]4(C)C3C(=O)C[C@@]21C (some centres not stated)	none (no result: hcDAF-12 act, ssDAF-12 act, DAX1 inh-1, DAX1 inh-2, hgDAF-12 ag)
C=CCC1(C(C)CCC)C(=O)N=C(S)NC1=O (configuration not stated)	none (no result: hcDAF-12 act, ssDAF-12 act, DAX1 inh-1, DAX1 inh-2, hgDAF-12 ag)
O=C1OC(c2ccc(O)c(S(=O)(=O)O)c2)(c2ccc(O)c(S(=O)(=O)O)c2)c2c(Br)c(Br)c(Br)c(Br)c21	none (no result: hcDAF-12 act, ssDAF-12 act, DAX1 inh-1, DAX1 inh-2, hgDAF-12 ag)
O=C(N/N=C/c1c(O)n(CCC2=CCCCC2)c(=S)[nH]c1=O)c1ccccc1	hgDAF-12 ag 11
CC(C)C(C(=O)NC(C)(C)C)N1C(=O)CN=C(c2ccccc2)c2ccccc21 (configuration not stated)	none (no result: DAX1 inh-2)
CC(C)c1ccc(N2C(=O)NC(=O)/C(=C/c3cnc(-c4ccccc4)nc3)C2=O)cc1	none
O=C(O)Cn1cc(/C=C2\C(=O)NC(=O)N(c3ccc(Cl)cc3)C2=O)c2ccccc21	ssDAF-12 act 1.2
COc1cc(CN2CCNCC2)cc(OC)c1OC	ssDAF-12 act 1.0
N#CCC[C@@H]1CC[C@]2(CCCN(Cc3ccccn3)C2)O1	none (no result: DAX1 inh-2)
COc1ccc(N2C(=O)NC(=O)/C(=C/c3cccc(OC(=O)c4cccs4)c3)C2=O)cc1Cl	hcDAF-12 act 5.8 (no result: DAX1 inh-2)
Cc1cc(=O)oc2cc(OCC(=O)N3CCC(C(=O)O)(c4ccccc4)CC3)ccc12	none
COc1cc(/C=C/[N+](=O)[O-])ccc1OC(=O)c1cccnc1	ssDAF-12 act 1.3
COc1cc2c(cc1/C=C/[N+](=O)[O-])OCO2	none
c1ccc(-c2nc(N3CCOCC3)s[n+]2-c2ccccc2)cc1	hgDAF-12 ag 12
